Hits are enriched below; roughly 8.3% of the tested compounds scored in any of these assays.
Giardia kill: Giardia lamblia killing | Giardia lamblia trophozoite viability | activity change, % at 7.66 µM, hits read low | actives 0.15% (n = 340,000); in the data active means activity change below about -80%; inconclusive means between about -30% and that limit;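 further: parasites exposed to compound for two days anaerobically before the ATP read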
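Giardia lamblia trophozoites (100 cells/well) were incubated with compounds for 48 h at 37 deg C under anaerobic conditions. Viability was read as ATP content by one-step luminescence after 15-30 min at room temperature.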
SW480 rerep: DNA re-replication induction in SW480 cells; SW480 DNA re-replication, Hoechst DNA content imaging, 48 h; actives 1.8% (n = 340,000); Potency, µM (series often up to 46.1 µM), hits mostly activators; further: nearly all actives have a fitted effect of over 55% in size
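Cells (250 per well) received 23 nL compound or DMSO by pin tool and were kept 48 hr at 37 C, 5% CO2. Nuclei were then stained with Hoechst for 40 min and scanned for DNA content.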
Gal4-VP16 FLuc: counter-screen for ROR gamma inhibitors: Gal4-VP16 reporter; Drosophila S2 Gal4-VP16 UAS-luciferase, luminescence, 20 h; Potency, µM (series often up to 53.6 µM), actives largely listed as inhibitors; actives 3.5% (n = 310,000);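 further: Gal4-VP16 expression switched on by copper sulfate through the metallothionein promoter; nearly all actives have a fitted effect of over 50% in size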
Chronic BCR inh: chronic active BCR signaling inhibition | ABC-DLBCL IkBa-CBG/CBR reporter, luminescence ratio, 4 h | actives 0.05% (n = 340,000) | Potency, µM (top dose mostly 46.1 µM), usual class: inhibitors | AID 493014; active means well fitted inhibition curve with a large enough effect in the signal ratio, with a control signal flat, not every such curve was filed as active; inconclusive means small, poorly fitted or top-dose-only effect, or effect the other way, or a change in a side signal; the % refers to the signal ratio
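TMD8 human ABC-DLBCL cells with doxycycline-inducible IκBα–green luciferase fusion and unfused red luciferase, in 0.5% FBS medium; compounds up to 46 uM, 4 h at 37C. Green/red luminescence ratio, filter-overlap corrected, fitted to concentration-response curves.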
MCF10A rereplic: induces DNA re-replication in MCF 10a normal breast cells; MCF 10A DNA re-replication, Hoechst nuclear intensity, 48 h; Potency, µM (top dose mostly 46.1 µM), hits mostly activators; actives 2.9% (n = 350,000); further: nearly all actives have a fitted effect of over 50% in size
RORg inh: inhibitors of mouse ROR gamma transcriptional activity; Drosophila S2 Gal4-RORgamma UAS-luciferase reporter, 20 h; actives 5.4% (n = 310,000); Potency, µM (titrated, usually from 53.6 µM), usual class: inhibitors; P51450; further: nearly all actives have a fitted effect of over 60% in size
Target sequence (P51450 whole entry, looked up, the tested form may be a part): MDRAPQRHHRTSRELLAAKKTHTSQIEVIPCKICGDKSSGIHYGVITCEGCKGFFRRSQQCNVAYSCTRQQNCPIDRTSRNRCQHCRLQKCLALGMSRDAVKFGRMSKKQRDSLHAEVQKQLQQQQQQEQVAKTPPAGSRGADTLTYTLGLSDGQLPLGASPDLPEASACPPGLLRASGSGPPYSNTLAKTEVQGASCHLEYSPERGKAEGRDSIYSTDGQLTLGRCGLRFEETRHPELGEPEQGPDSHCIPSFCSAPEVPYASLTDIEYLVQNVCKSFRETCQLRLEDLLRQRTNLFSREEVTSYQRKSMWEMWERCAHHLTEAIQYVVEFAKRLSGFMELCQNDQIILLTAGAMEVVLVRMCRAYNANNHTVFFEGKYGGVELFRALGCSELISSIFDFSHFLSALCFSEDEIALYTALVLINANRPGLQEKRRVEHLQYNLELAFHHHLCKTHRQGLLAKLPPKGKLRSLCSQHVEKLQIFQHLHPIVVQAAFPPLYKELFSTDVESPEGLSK
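Read-out: Photinus luciferase luminescence; inhibitors lower reporter signal. Insect Schneider cells with Gal4-ROR gamma fusion under metallothionein promoter, UAS reporter; 700 uM final copper sulfate induction, 20 hr, ambient temperature.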
Large screens that a line does not name were inactive. Unless noted, the call rests on the fitted dose curve; in most records, active means well fitted curve in the direction sought with a large enough effect; inconclusive means small, poorly fitted or top-dose-only effect, or another doubt; inactive means no such curve, though single readings can be large; an effect the other way counts as inactive or inconclusive.

Cc1ccc2cc(C#N)c(N3CCCN(C(=O)C4CCCO4)CC3)nc2c1C (stereo not drawn)	MCF10A rereplic 21µM
O=C(CCCOc1ccc(Cl)cc1Cl)N/N=C/c1ccccc1O	SW480 rerep inconclusive, MCF10A rereplic inconclusive, RORg inh 8.91µM
S=c1nc(-c2csc3c2CCCC3)[nH][nH]1	Gal4-VP16 FLuc 11.2µM, RORg inh 3.98µM
COCCNC(=O)CN(C(=O)CCC(=O)Nc1ccccn1)c1cc(C)ccc1C	MCF10A rereplic inconclusive
O=C(C1CCCCC1)N(Cc1nc2sc3c(c2c(=O)[nH]1)CCCC3)Cc1cccs1	Gal4-VP16 FLuc inconclusive, MCF10A rereplic inconclusive, RORg inh 11.2µM
COc1ccc(/C=N/NC(=S)Nc2cc(C(F)(F)F)ccc2Cl)cc1	SW480 rerep inconclusive, Gal4-VP16 FLuc 4µM, RORg inh 0.35µM
Cc1ccsc1/C=N/n1c(-c2cccnc2)n[nH]c1=S	RORg inh 11µM
Cc1ccc(-n2c(-c3c(-c4ccccc4)noc3C)n[nH]c2=S)cc1	Gal4-VP16 FLuc 10µM, Chronic BCR inh inconclusive, RORg inh 4.47µM
COc1ccccc1C(=O)NCCC(=O)Nc1nc2ccccc2[nH]1	Chronic BCR inh inconclusive (no result: Gal4-VP16 FLuc, RORg inh)
COCCOC(=O)N/C=C\c1nc2ccccc2c(=O)[nH]1	SW480 rerep 16µM, MCF10A rereplic inconclusive
O=C(c1ccc(Cl)cc1)C1CCCN(Cc2cccn2-c2ccccn2)C1 (stereo not drawn)	Chronic BCR inh inconclusive
CC(C)c1ccc(N=C2NN=C(c3cccs3)CS2)cc1	SW480 rerep inconclusive, Gal4-VP16 FLuc inconclusive, RORg inh 13µM
CC(C)(CNC(=O)C1c2ccccc2-c2ccccc21)N1CCOCC1	none
Oc1ccc(NC(=S)N=Nc2c(O)[nH]c3ccc(Br)cc23)cc1	SW480 rerep inconclusive, Gal4-VP16 FLuc inconclusive, Chronic BCR inh inconclusive, MCF10A rereplic inconclusive, RORg inh 10µM
Cc1noc(C)c1S(=O)(=O)Nc1ccc(C(C)C)cc1	SW480 rerep inconclusive, MCF10A rereplic 23.1µM
CCCS(=O)(=O)c1ncc(Cl)c(C(=O)Nc2ccc(S(=O)(=O)Nc3ncccn3)cc2)n1	SW480 rerep inconclusive, Gal4-VP16 FLuc inconclusive, RORg inh inconclusive
Cc1sc2ncn(CC(=O)N3CCC(C(N)=O)CC3)c(=O)c2c1S(=O)(=O)N1CCOCC1	none
Cc1ccc(COc2ccc(/C=N/NC(=O)c3nnn(-c4nonc4N)c3COc3ccc(F)cc3)cc2)cc1	RORg inh inconclusive
CCn1c(SCc2ccccc2Cl)nc2nc3c(cc2c1=O)CCCC3	SW480 rerep inconclusive, Gal4-VP16 FLuc inconclusive, MCF10A rereplic 18µM, RORg inh 11µM
COC(=O)[C@@H]1CC[C@H](C)[C@@H](c2ccc(C)cc2)N1C(=O)c1ccc(/C=N\OC[C@@H](O)[C@H]2O[C@H]3OC(C)(C)O[C@H]3[C@@H]2O)cc1	none (no result: Giardia kill, SW480 rerep, Chronic BCR inh, MCF10A rereplic)
O=C(c1ccccc1Cl)N1CCc2ccccc2C1	none
COc1cc(-n2c(-c3ccccc3)n[nH]c2=S)c(OC)cc1Cl	RORg inh 5.01µM
O=C(NNC(=S)NC1CCCCC1)c1cccc(S(=O)(=O)Nc2ccccc2Cl)c1	SW480 rerep inconclusive, Gal4-VP16 FLuc inconclusive, RORg inh 3.98µM
COc1ccc(CCNC(=O)c2cc(COc3c(C)cccc3C)on2)c(OC)c1	Chronic BCR inh inconclusive
COc1ccc(CN(C)CCCn2cnc3c(OCc4ccccc4)ncnc32)cc1OC	MCF10A rereplic inconclusive (no result: Gal4-VP16 FLuc, Chronic BCR inh, RORg inh)
CC1(C)Cc2c(C#N)c(NCCO)nc(-c3ccco3)c2CO1	SW480 rerep 18.4µM, MCF10A rereplic 23.1µM
CN1CCc2c(C#N)c(N3CCCCC3)nc(NCc3ccccc3)c2C1	SW480 rerep inconclusive, MCF10A rereplic 18µM, RORg inh inconclusive
CCN1C(=O)/C(=C/c2ccc(C)o2)N(C)C1=S	SW480 rerep 18.4µM, Gal4-VP16 FLuc 12.6µM, Chronic BCR inh inconclusive, MCF10A rereplic inconclusive, RORg inh inconclusive
COc1ccc(S(=O)(=O)Nc2cccc3ccc(O)cc23)cc1	SW480 rerep inconclusive, MCF10A rereplic 20.6µM (no result: Gal4-VP16 FLuc, Chronic BCR inh, RORg inh)
CCCCCN1C=CC(=C2C(=O)c3ccccc3C2=O)C=C1	Giardia kill -92.2, Gal4-VP16 FLuc 1.26µM, RORg inh 1.12µM
Cc1cc(NC(=O)NC2CC(=O)N(c3ccc4c(c3)OCCO4)C2)no1 (stereo not drawn)	Chronic BCR inh inconclusive
CC(=O)NC(=S)Nc1ccc(S(=O)(=O)N2CCOCC2)cc1	Chronic BCR inh inconclusive
COc1ccc(NC(=O)c2cn(-c3ccccc3)nc2-c2cc3ccccc3o2)cc1	none
Cc1cccc(-n2c(-c3ccoc3C)n[nH]c2=S)c1	Gal4-VP16 FLuc inconclusive, RORg inh 8.9µM
CCOC(=O)c1nnn(CC(=O)N2N=C(c3cc(C)ccc3C)CC2c2ccc(OC)cc2)c1C(=O)OCC (stereo not drawn)	none
O=C(CCC1CCCN(C(=O)c2ccsc2)C1)N1CCN(c2ccccn2)CC1 (stereo not drawn)	none
N=c1c(S(=O)(=O)c2ccc(F)cc2)cc2c(=O)n3ccccc3nc2n1CC1CCCO1 (stereo not drawn)	SW480 rerep 18µM, MCF10A rereplic 16µM
CCOC(=O)c1cc(C)sc1NC(=S)Nc1ccccc1	Gal4-VP16 FLuc 3.16µM, Chronic BCR inh inconclusive, RORg inh inconclusive
Cc1cccc(NC2=C(NCCO)C(=O)c3ccccc3C2=O)c1	Chronic BCR inh inconclusive, MCF10A rereplic inconclusive
Fc1ccccc1-c1ccc(/C=N/Nc2nc3ccccc3[nH]2)o1	SW480 rerep inconclusive, Gal4-VP16 FLuc 3.5µM, Chronic BCR inh 23µM, MCF10A rereplic 18µM, RORg inh 3.2µM
O=C(c1ccc(Cl)c([N+](=O)[O-])c1)N1CCCc2ccccc21	none
CN(CC(=O)Nc1ccccc1C(F)(F)F)C(=O)C1CCN(C(=O)c2ccc(Cl)cc2)CC1	none (no result: Gal4-VP16 FLuc, RORg inh)
O=C(CCNC(=O)c1ccccc1Cl)Nc1cc(C(F)(F)F)ccc1N1CCCC1	SW480 rerep inconclusive
OC(CN1CCC(Cc2ccccc2)CC1)c1ccccc1 (stereo not drawn)	none
Fc1ccc(Nc2nc(N/N=C/c3ccco3)nc(N3CCCCC3)n2)cc1	Gal4-VP16 FLuc 5.01µM, RORg inh 2.82µM
CCN(CC)c1ccc(/C=N/NC(=O)c2cnccn2)cc1	SW480 rerep inconclusive, Chronic BCR inh inconclusive, MCF10A rereplic 2.3µM
O=C(c1ccc([N+](=O)[O-])o1)N1CCc2ccccc21	Giardia kill -88, SW480 rerep 21µM, MCF10A rereplic 9.2µM
COc1ccccc1Nc1nc(N)nc(CSC(=S)N2CC(C)CC(C)C2)n1 (stereo not drawn)	Gal4-VP16 FLuc 25µM, RORg inh inconclusive
Cc1noc(/C=C/N(C)C)c1S(=O)(=O)N1CCc2ccccc21	MCF10A rereplic 18µM, RORg inh inconclusive

Screening data deposited in PubChem by National Center for Advancing Translational Sciences (NCATS).
